Structures are written as SMILES. Records with an inconclusive call do not appear. Activity calls are given as the source filed them. The call rests on the fitted dose curve; in most records, active means well fitted inhibition curve with a large enough effect; inconclusive means small, poorly fitted or top-dose-only effect; inactive means flat fitted curve, though single readings scatter.
On the % scale 0 is the no-effect control and ±100 the full control effect; potency means the concentration at half of the fitted maximal effect.

The target in the assay is Voltage-gated inwardly rectifying potassium channel KCNH2 (Homo sapiens) (UniProt Q12809). Put plainly: qHTS Assay for Small Molecule Inhibitors of the Human hERG Channel Activity (AID 588834).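 Further: lower thallium flux fluorescence means stronger hERG block; nearly all actives have a fitted effect of over 50% in size.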 On activity change, negative = inhibition: top concentration of the series differs between compounds. To be noted: U2OS BacMam hERG, FluxOR thallium flux fluorescence; series mostly up to 46.1 µM; activity change, negative = inhibition: at the top concentration. The procedure, abridged: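 Cells were infected with hERG-BacMam virus for 4 hrs at room temperature, grown overnight, then seeded at 2000/well. After dye loading and roughly 10 min compound treatment, thallium influx was triggered and fluorescence recorded.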
Sequence of Voltage-gated inwardly rectifying potassium channel KCNH2 (Homo sapiens) (Q12809 whole entry, looked up): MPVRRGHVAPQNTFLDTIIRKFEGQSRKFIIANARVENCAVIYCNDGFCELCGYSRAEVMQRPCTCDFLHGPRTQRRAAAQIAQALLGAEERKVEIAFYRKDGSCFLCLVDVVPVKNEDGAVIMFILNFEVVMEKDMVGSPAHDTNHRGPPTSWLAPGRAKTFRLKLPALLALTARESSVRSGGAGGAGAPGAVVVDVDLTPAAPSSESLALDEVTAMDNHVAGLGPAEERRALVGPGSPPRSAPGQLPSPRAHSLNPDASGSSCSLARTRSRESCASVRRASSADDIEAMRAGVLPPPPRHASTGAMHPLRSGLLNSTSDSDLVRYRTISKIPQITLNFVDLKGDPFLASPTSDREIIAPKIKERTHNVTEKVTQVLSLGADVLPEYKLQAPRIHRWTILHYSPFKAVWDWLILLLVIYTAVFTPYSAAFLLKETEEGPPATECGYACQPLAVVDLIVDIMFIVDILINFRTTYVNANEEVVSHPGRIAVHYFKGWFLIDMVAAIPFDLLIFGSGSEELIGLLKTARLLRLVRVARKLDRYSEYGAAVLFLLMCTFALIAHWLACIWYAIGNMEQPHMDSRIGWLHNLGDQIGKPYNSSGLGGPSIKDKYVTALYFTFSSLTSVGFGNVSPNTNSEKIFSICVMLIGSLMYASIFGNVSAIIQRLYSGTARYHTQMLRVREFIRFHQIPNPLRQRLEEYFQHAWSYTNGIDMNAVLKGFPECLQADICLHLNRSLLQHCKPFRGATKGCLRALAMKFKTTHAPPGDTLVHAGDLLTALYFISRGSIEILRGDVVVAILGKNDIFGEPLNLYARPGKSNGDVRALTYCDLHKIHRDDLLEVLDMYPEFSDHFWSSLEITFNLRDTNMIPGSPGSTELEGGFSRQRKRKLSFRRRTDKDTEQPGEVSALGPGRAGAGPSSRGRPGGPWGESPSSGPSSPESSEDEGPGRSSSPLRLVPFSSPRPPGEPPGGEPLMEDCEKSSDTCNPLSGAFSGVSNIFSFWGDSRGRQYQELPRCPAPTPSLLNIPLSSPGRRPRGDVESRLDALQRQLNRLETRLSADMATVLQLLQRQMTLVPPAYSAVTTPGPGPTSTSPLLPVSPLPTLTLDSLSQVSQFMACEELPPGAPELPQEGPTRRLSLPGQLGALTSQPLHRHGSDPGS
For orientation: qHTS replaces the single test concentration by a dilution series.
`N.N.O=C(O)C1(C(=O)O)CCC1.[Pt]`: the “activity change, negative = inhibition” value is 1.83% (inactive).

In the case of `CCCC(=O)OC[C@@H](OC(=O)CCC)[C@@H](OC(=O)CCC)[C@H](Cn1c2nc(=O)[nH]c(=O)c-2nc2cc(C)c(C)cc21)OC(=O)CCC`, the Potency is 10 µM (active). Still for that read-out and setting: next, `CO[C@H]1C[C@@H]2CC[C@@H](C)[C@@](O)(O2)C(=O)C(=O)N2CCCC[C@H]2C(=O)O[C@H]([C@H](C)C[C@@H]2CC[C@@H](O)[C@H](OC)C2)CC(=O)[C@H](C)C=C(C)[C@@H](O)[C@@H](OC)C(=O)[C@H](C)C[C@H](C)/C=C/C=CC=C1C`: “inactive”.

Take `CC1(C)CCC=[N+]1[O-]`: the “activity change, negative = inhibition” value is 2.32% (inactive). Still for that read-out and setting: as for `N=C(N)SCCc1ccc(CCSC(=N)N)cc1`, the figure is 1.34% (inactive).

Take `O=Nc1ccc2oc(=O)ccc2c1`: the “activity change, negative = inhibition” value was 5.7% (inactive). With `CC(C)NC[C@H](O)COc1cccc2[nH]ccc12`, the “activity change, negative = inhibition” value was 1.16% (inactive).

As to `CO/N=C(\C(=O)N[C@@H]1C(=O)N2C(C(=O)O)=C(COC(C)=O)CS[C@H]12)c1csc(N)n1` (stereo in doubt), the Potency result is “inactive”. On to `CC(=O)SCC[N+](C)(C)C`, for which the “activity change, negative = inhibition” value was 8.81% (inactive). Turning to `CCCCCCCCCCCCCCCC(=O)NCC(COP(=O)([O-])OCC[N+](C)(C)C)OCC` (stereo not given), the “activity change, negative = inhibition” value was 17.8% (inactive). Consider `O=C(O)[C@@H]1C[C@H](C(=O)O)N1`, for which the “activity change, negative = inhibition” value is 5.02% (inactive). Same read-out and setting: as for `CN(C)C(N)=NCCC[C@H](N)C(=O)O`, the figure is 16.5% (inactive).

`COc1ccccc1N1CCN(CCCCNS(=O)(=O)c2cccc3c(N(C)C)cccc23)CC1`: the Potency was 1.41 µM (active). On to `COc1ccc(/C=C/C(=O)Nc2ccccc2C(=O)O)cc1OC`, for which the “activity change, negative = inhibition” value is -20.8% (inactive).

In the case of `Nc1ccn([C@@H]2O[C@H](CO)[C@@H](O)[C@@H]2O)c(=O)n1`, the “activity change, negative = inhibition” value was 12% (inactive). On the same count and under the same terms, next, `CCCCCC[C@@H](O)C/C=C\CCCCCCCC(=O)O`: -4.94% (inactive); `CCCn1c(=O)c2[nH]c(-c3ccc(OCC(=O)NCCN)cc3)nc2n(CCC)c1=O`: 0.294% (inactive); `NCCCCC(=O)O`: -1.99% (inactive). `Cc1cc(O)c2ccccc2c1O`: the “activity change, negative = inhibition” value is -49.8% (inactive). The same measure, in the same setting: as for `Nc1c(CC(=O)O)cccc1C(=O)c1ccc(Br)cc1`, the figure is 4.67% (inactive); as for `CN[C@H](CC(C)C)C(=O)N[C@H]1C(=O)N[C@@H](CC(N)=O)C(=O)N[C@H]2C(=O)N[C@H]3C(=O)N[C@H](C(=O)N[C@H](C(=O)O)c4cc(O)cc(O)c4-c4cc3ccc4O)[C@H](O)c3ccc(c(Cl)c3)Oc3cc2cc(c3O[C@@H]2O[C@H](CO)[C@@H](O)[C@H](O)[C@H]2O[C@H]2C[C@](C)(N)[C@H](O)[C@H](C)O2)Oc2ccc(cc2Cl)[C@H]1O`, -7.26% (inactive).

As for `O=c1[nH]c2ccccc2n1CCCN1CCN(C(c2ccccc2)c2ccccc2)CC1`, the Potency was 3.55 µM (active). As to `Cn1cc(C2=C(c3ccc(Cl)cc3Cl)C(=O)NC2=O)c2ccccc21`, the Potency is 2.51 µM (active).

`CC(=O)N[C@H](C(=O)O)C(C)(C)SN=O`: the “activity change, negative = inhibition” value was 4.4% (inactive). On to `CCCCC[C@H](O)/C=C/[C@@H]1[C@@H](C/C=C\CCCC(=O)O)[C@@H](O)C[C@H]1O`, for which the Potency result is “inactive”.

For the molecule `COc1cccc2c1C(=O)c1c(O)c3c(c(O)c1C2=O)C[C@@](O)(C(=O)CO)C[C@@H]3O[C@H]1C[C@H](N)[C@H](O[C@@H]2CCCCO2)[C@H](C)O1`, the “activity change, negative = inhibition” value was 11.3% (inactive). On the same count and under the same terms, next, `COc1cc(NC(C)CCCN)c2ncccc2c1` (stereo not given): -25.1% [at 20.6 µM] (inactive). Consider `CN=c1nc(-c2ccccc2)n(-c2ccccc2)s1`, for which the Potency is 11.2 µM (active). On to `Oc1cc(O)cc(/C=C/c2ccc(O)c(O)c2)c1`, for which the “activity change, negative = inhibition” value was -23.3% (inactive). Same read-out and setting: as for `O=C(O)[C@@H]1C[C@@H](C(=O)O)N1`, the figure is 15.6% (inactive); as for `O=c1[nH]c2cc(Cl)c(Cl)cc2[nH]c1=O`, 1.72% (inactive).

For `O=C(c1cc(O)c(O)c([N+](=O)[O-])c1)c1ccccc1F`, the “activity change, negative = inhibition” value was 6.87% (inactive). Same read-out and setting: next, `CCCCCCOc1ccccc1C(N)=O`: -28.9% (inactive); `CCCSc1ccc2nc(NC(=O)OC)[nH]c2c1`: -21.1% [at 20.6 µM] (inactive); `O=C(O)CC[C@@H](C(=O)O)N1C(=O)c2ccccc2C1=O`: 11.6% (inactive).

(Values after PubChem BioAssay (NCATS).)
